Experimental data taken from PubChem BioAssay (EPA / NIEHS).
Results filed as inconclusive are left out. Activity calls are given as the source filed them. Rule for the calls: active = hit-call score of the fitted dose curve at least 0.9, where 1 is the maximum; inconclusive = response in the unintended direction; inactive = score below 0.9.

Molecular target: Cellular tumor antigen p53 (Homo sapiens) (UniProt P04637)
Test: TOX21_p53_BLA_p2_ratio: Tox21 HCT-116 p53 Agonism Beta-lactamase Assay, Ratio, Phase 2 (AID 2283592)
In short: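 Ratio endpoint: beta-lactamase cleavage of CCF4-AM, blue (460 nm) over green (530 nm). HCT116 reporter line; 16 h treatment, 37C; substrate 2 h RT.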

Sequence of Cellular tumor antigen p53 (Homo sapiens) (P04637 whole entry, looked up): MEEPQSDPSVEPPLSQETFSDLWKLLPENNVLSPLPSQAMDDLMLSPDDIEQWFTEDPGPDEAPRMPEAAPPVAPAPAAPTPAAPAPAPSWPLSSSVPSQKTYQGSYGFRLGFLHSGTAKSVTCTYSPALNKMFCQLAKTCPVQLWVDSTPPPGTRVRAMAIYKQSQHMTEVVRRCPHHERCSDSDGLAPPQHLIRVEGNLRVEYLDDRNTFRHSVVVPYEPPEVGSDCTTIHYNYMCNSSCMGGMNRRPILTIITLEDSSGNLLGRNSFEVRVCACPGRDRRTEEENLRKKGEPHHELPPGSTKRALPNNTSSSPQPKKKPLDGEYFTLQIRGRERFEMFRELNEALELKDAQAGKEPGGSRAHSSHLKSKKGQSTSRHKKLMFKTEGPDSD

| Compound | outcome |
| --- | --- |
| CC(C)(C)c1nnc(NS(=O)(=O)c2ccccc2)s1 | inactive |
| CC(N)CN (stereo not drawn) | inactive |
| COc1cc(C(=O)N2CCCCCCC2)cc(OC)c1OC | inactive |
| C=CCCCCCC | inactive |
| CCC(O)c1ccccc1 (stereo not drawn) | inactive |
| CN1CCN(c2cc3c(cc2F)c(=O)c(C(=O)O)cn3-c2ccc(F)cc2)CC1 | inactive |
| Nc1cc(C(=O)O)c(O)c(S(=O)(=O)O)c1 | inactive |
| COCc1ccc(COC)cc1 | inactive |
| CCCCc1ncc(/C=C(\Cc2cccs2)C(=O)O)n1Cc1ccc(C(=O)O)cc1 | inactive |
| C=CC(C)CCC=C(C)C (stereo not drawn) | inactive |
| CCCCOC(=O)CC#N | inactive |
| COC(C)OC | inactive |
| Cc1cc(N)c(S(=O)(=O)O)cc1Cl | inactive |
| CC(C)C(=O)OCC(C)(C)C(O)C(C)C (stereo not drawn) | inactive |
| CC1(C)S[C@@H]2[C@H](NC(=O)[C@@H](NC(=O)N3CCNC3=O)c3ccccc3)C(=O)N2[C@H]1C(=O)O | inactive |
| O=C(c1ccc(Cl)cc1)c1ccc(Cl)cc1 | inactive |
| Cc1cccc(C)c1NC(=O)NC1=CCCN1C | inactive |
| COC(=O)NCCC[Si](OC)(OC)OC | inactive |
| CCC(=O)Nc1ccc(O)cc1 | inactive |

| Compound | outcome |
| --- | --- |
| NC(CO)C(=O)NNCc1ccc(O)c(O)c1O (stereo not drawn) | inactive |
| CC(=O)Nc1ccc(OCC(O)CNC(C)C)cc1 (stereo not drawn) | inactive |
| CCN1C(=O)c2ccccc2C1Nc1ccc(OCCN2CCCCC2)cc1 (stereo not drawn) | inactive |
| CC/C(=C(/CC)c1ccc(OP(=O)(O)O)cc1)c1ccc(OP(=O)(O)O)cc1 | inactive |
| CO[C@]1(NC(=O)CSC(F)F)C(=O)N2C(C(=O)O)=C(CSc3nnnn3CCO)CO[C@H]21 | inactive |
| CC(C)(C)NSc1nc2ccccc2s1 | inactive |
| CC(C)c1ccccc1C(C)C | inactive |
| COCCOC(=O)CC#N | inactive |
| CC(=O)OCC1=C(C(=O)O)N2C(=O)[C@@H](NC(=O)Cc3ccccc3)[C@H]2SC1 | inactive |
| Cc1ccccc1N1C(=O)c2cc(S(N)(=O)=O)c(Cl)cc2NC1C (stereo not drawn) | inactive |
| COc1ccc(-c2cc(=O)c3c(O)cc(O[C@@H]4O[C@H](CO[C@@H]5O[C@@H](C)[C@H](O)[C@@H](O)[C@H]5O)[C@@H](O)[C@H](O)[C@H]4O)cc3o2)cc1O | inactive |
| OC[C@H]1O[C@@H](OCCc2ccc(O)cc2)[C@H](O)[C@@H](O)[C@@H]1O | inactive |
| NCC1CCC(C(=O)Oc2ccc(CCC(=O)O)cc2)CC1 (stereo not drawn) | inactive |
| CCCC(C)CO (stereo not drawn) | inactive |
| CCN(CCO)CCCC(C)Nc1ccnc2cc(Cl)ccc12 (stereo not drawn) | inactive |
| FC(F)(F)c1ccccc1-n1ccnc1 | inactive |
| CC(=O)OCC(=O)[C@@]1(O)[C@H](C)C[C@H]2[C@@H]3C[C@H](F)C4=CC(=O)C=C[C@]4(C)[C@H]3[C@@H](O)C[C@@]21C | inactive |
| CN(C)CCC(O)(c1ccccc1)c1ccccc1Cl (stereo not drawn) | inactive |
| CN[C@@H]1CCc2[nH]c3ccc(C(N)=O)cc3c2C1 | inactive |
